Screening data (PubChem BioAssay)
RT RNaseH block: inhibitors of HIV-1 reverse transcriptase RNase H; hit rate 1.9% among 65,000; RT-RNase H RNA/DNA duplex cleavage, fluorescence; P04585; inhibition, % at 10 µM; in the data active = inhibition above about 50%
RmlC RmlD mix: inhibitors of RmlC and RmlD coupled enzymes; inhibition, % at 5.5 µM; hit rate 0.39% among 110,000; RmlC/RmlD coupled enzyme inhibition, 384-well mixture HTS; in the data active = inhibition above about 30%, passing the limit was not always enough; inconclusive = no clear call, values can overlap the other calls
* hit, by the source's call; ? = inconclusive; . = not tested or not shown. The entries come from a sample that favours hits as a whole.

SMILES	RT RNaseH block	RmlC RmlD mix
CCNC(=O)NC(=O)CSc1ccc(NC(C)=O)cc1	-1.4	6.0
CNC(=O)c1cc2c(=O)n3cccc(C)c3nc2n(C(C)C)c1=N	-33.9	89.2*
O=C(COC(=O)C1COc2ccccc2O1)NC(=O)NC1CCCC1 (stereo unspecified)	-2.0	4.1
Cc1nc2ccc(C(=O)O)cc2c2c1CC(C)S2 (stereo unspecified)	63.2*	-1.4
COC(=O)C1=CN(CC2CCCO2)C=C(C(=O)OC)C1c1ccsc1 (stereo unspecified)	-22.2	57.8*
O=C1c2ccccc2C(=O)N1CCCc1nc2ccccc2c(=O)n1-c1cccnc1	-13.9	4.9
COc1ccc(-c2nnc(NC(=O)c3ccc(S(=O)(=O)N4CCCc5ccccc54)cc3)o2)cc1	52.1*	.
O=C(O)c1ccccc1NCN1C(=O)C2CC=C(Cl)CC2C1=O (stereo unspecified)	-8.7	37.4*
CCOC(=O)N1CCC(NC(=O)c2ccc3c(c2)N(C)CCS3)CC1	-0.1	61.4*
CCO/C=C1\C(=O)N(c2ccccc2)C(=O)c2ccccc21	-9.7	186.0*
CCOC(=O)[C@@H]1[C@H]2COc3ccccc3[C@@H]2N2C(=O)N(c3ccc(C(F)(F)F)cc3)C(=O)[C@]12C	.	-13.2
COc1ccc2c3c(cccc13)NN=C2C	56.6*	.
COC(=O)c1nn(-c2ccc3c(c2)OCO3)cc1O	.	-1.5
C=C1c2ccccc2S(=O)(=O)N(Cc2ccccc2)C1COCc1ccccc1 (stereo unspecified)	.	-12.6
COc1ccc(-c2cc3nc4n(c(=O)c3s2)CCC4)cc1	-44.3	49.7*
COc1ccc(-n2nnnc2S(=O)(=O)Cc2ccc(C(=O)O)cc2)cc1	62.6*	-25.0
Cc1ccccc1-c1nn2c(-c3ccccc3)nnc2s1	-26.4	-11.7
CCN(CC)c1ccc(/C=N/N2CCOCC2)cc1	.	-0.1
O=c1c2ccccc2nc2n1C(CSCc1ccc(Cl)cc1Cl)CS2 (stereo unspecified)	.	-15.2
O=C(NCCN1CCCCC1)c1ccc(=O)oc1	-5.0	47.8*
Cc1ccccc1OCC(O)Cn1c(NCc2ccccc2)nc2c1c(=O)[nH]c(=O)n2C (stereo unspecified)	.	6.0
CCOC(=O)c1sc2nc(N3CCCC3)c3c(c2c1N)CC(C)(C)OC3	6.5	45.1*
CC(C)(C)N1[C@@H](CC(=O)O)c2cc(C(F)(F)F)ccc2S1(=O)=O	.	5.2
CCC1=C[C@H]2CN(C1)Cc1c([nH]c3ccccc13)[C@@](C(=O)OC)(c1cc3c(cc1OC)N(C)[C@H]1[C@@](O)(C(=O)OC)[C@H](OC(C)=O)[C@]4(CC)C=CCN5CC[C@]31[C@@H]54)C2	.	-7.6
Cc1cccc(CN2C[C@]34CC[C@@H](C[C@@H]3S2(=O)=O)O4)c1	.	6.6
SMILES	RT RNaseH block	RmlC RmlD mix
CCCc1nnc2n1N=C(c1ccc(OC)c(OC)c1)CS2	-17.4	-9.3
CCN(CC)C(=O)c1cc2c(=O)n3ccccc3nc2s1	-16.8	27.3
COc1ccc(C(=O)Nc2sc3c(c2C(=O)NCc2ccco2)CCCC3)cc1OC	.	146.3*
COC(=O)Nc1sccc1C(=O)Nc1sccc1C(=O)OC	53.6*	-19.0
Cc1ccc(C)c(S(=O)(=O)NCc2ccc(C(=O)NCc3ccccn3)cc2)c1	.	12.0
CCOCC(=O)Nc1c(C(=O)Nc2ccc(OC)cc2OC)oc2ccccc12	16.8	-7.2
CC(C)(C)c1ccc(/C([O-])=C(/C(=S)NCc2ccco2)[n+]2ccccc2)cc1	.	-9.3
CCCNc1cc(C)c(C#N)c2nc3ccccc3n12	.	55.2
CCC(=O)Nc1cccc(NC(=O)CSc2nnc(-c3ccc(NS(C)(=O)=O)cc3)n2CC)c1	.	-5.4
CC(Nc1n[nH]c(=S)[nH]c1=O)C(=O)OCc1ccccc1 (stereo unspecified)	53.0*	1.2
CCCCc1cc(=O)oc2cc(C)cc(OCC(=O)O)c12	-1.9	24.6
CCC(=O)Nc1sccc1C(=O)OC	-10.9	9.0
CNC(=O)c1cc2cc(OC)ccc2oc1=O	.	-0.3
Cc1ccc(S(=O)(=O)Nc2cc(C)c(O)c(S(=O)(=O)c3ccc(C)cc3)c2)cc1	.	9.4
Cc1nnc(NC(=O)c2ccc(-c3cccc(C(F)(F)F)c3)o2)s1	57.0*	1.1
Cc1nnc2sc(-c3ccc(NC(=O)c4ccc(-c5ccc(Cl)cc5Cl)o4)cc3)nn12	50.0*	19.9
COc1ccc(C2C(C(C)=O)=C(C)N=c3s/c(=C\c4ccc5c(c4)OCO5)c(=O)n32)c(OC)c1 (stereo unspecified)	58.0*	11.9
CCCCn1c(=O)c(C(=O)Nc2nc3ccccc3[nH]2)c(O)c2ccccc21	21.9	.
Cc1cccn2c(=O)c3cc(C#N)c(=O)n(-c4c(C)n(C)n(-c5ccccc5)c4=O)c3nc12	1.5	10.0
O=C(O)C[C@H](O)C[C@H](O)/C=C/c1c(C2CC2)nc2ccccc2c1-c1ccc(F)cc1	.	-7.1
O=C(Nc1ccccc1Cl)ON=C1c2ccccc2-c2ccccc21	.	-13.8
COC(=O)Nc1sc2c(c1C(=O)NCc1ccco1)CCC2	-15.3	10.2
CCCCCn1c(=NC(C)=O)c(C#N)cc2c(=O)n3cccc(C)c3nc21	0.2	.
CCOC(=O)CC(=O)CSc1nc2c(cc1C#N)CCCCC2	7.1	76.4
C=CCNC(=O)c1sc(=S)n(-c2ccc(C(=O)OCC)cc2)c1N	75.8*	-1.3
SMILES	RT RNaseH block	RmlC RmlD mix
CN=C(Nc1cc(C)nn1CCC#N)c1ccc(F)cc1	0.3	-9.6
Cc1ccc(Nc2[nH]c(=O)c3ccccc3c2C(=O)c2ccccc2)cc1	.	4.5
CCOC(=O)c1cnn(-c2nc(SC)nc3sc4c(c23)CCC4)c1N	55.1*	12.9
CC1(c2nnc(-c3cccc(Cl)c3)o2)CC(c2ccccc2F)=NO1 (stereo unspecified)	.	-6.9
Cc1onc(-c2ccccc2Cl)c1C(=O)Nc1ccccc1N1CCOCC1	.	-11.2
CC(C)=CCC12Oc3cc(O)ccc3C1(O)Oc1cc(O)c([C@H]3C=C(C)CC(c4ccc(O)cc4O)[C@H]3C(=O)c3ccc(O)cc3O)c(O)c1C2=O (stereo partly specified)	.	-9.5
O=C(NCC(=O)N(c1cccc(F)c1)C(C(=O)NCC1CCCO1)c1ccccc1)c1ccco1 (stereo unspecified)	-2.7	-15.1
Cc1ccc(Sc2cc(Cl)nc(N)n2)cc1	.	5.3
Cc1ccccc1NC(=O)Cc1nc(CSc2nnc(-c3ccc4c(c3)OCO4)o2)cs1	.	-4.8
CN1CCN(Cc2cc(C(C)(C)C)c(O)c(C(C)(C)C)c2)CC1	.	-7.7
COc1cccc(N=Cc2ccc(O)cc2O)c1	53.4*	5.3
CCn1c(=O)c(C(=O)Nc2nc3ccccc3[nH]2)c(O)c2ccccc21	74.5*	-2.7
O=C(Nc1ccc(O)c2c(=O)cc(-c3ccccc3Cl)oc12)c1cccs1	.	1.2
Clc1ccc(-c2nn3c(Cn4cnc5ccccc54)nnc3s2)c(Cl)c1	71.5*	.
N#Cc1cc2c(=O)n3ccccc3nc2n(CCCN2CCOCC2)c1=O	-13.8	79.1*
